# Data taken from the supplement of paper PMC6555819.
# Columns and labels:
# Experiment in all cases: PBM binding z-score (relative to random genomic background probes); higher = stronger binding; sequences stand for … in GC…GCGATTGACAGCGTAGAATGAAGG
# [1] = system: RARb homodimer (NR concentration 270 nM)
# In short: (§1)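 The probes on custom Agilent 4×180K protein-binding microarrays were double-stranded, with 34-nt variable regions bearing direct-repeat seeds, single-nucleotide variants, half-site ablations and random human genomic background sequences. Incubation lasted 1 h with ligand-free nuclear receptor dimers in PBS pH 7.4, 2% milk, 0.02% Triton X-100, 1 mM DTT, 0.2 mg/mL BSA and 0.4 mg/ml salmon testes DNA. Antibodies against each partner (one per run) detected bound dimers, and fluorescence scans were regression-normalized. Binding z-scores take the random background probes as reference.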
# [2] = system: RARg:RXRa (NR concentration 270 nM, RXRa partner concentration 90 nM)
# In short: as §1
# [3] = system: RARg homodimer (NR concentration 270 nM)
# In short: as §1
# [4] = system: RXRa DBDmut IVT, anti-RXR (DBD mutation: RXRa K156A/R161A, NR concentration 90 nM)
# In short: as §1
# [5] = system: RXRa homodimer (NR concentration 180 nM)
# In short: as §1
# [6] = system: THRa:RXRa (NR concentration 90 nM, RXRa partner concentration 90 nM)
# In short: as §1
# [7] = system: THRa homodimer (NR concentration 90 nM)
# In short: as §1
# [8] = system: VDR:RXRa (NR concentration 270 nM, RXRa partner concentration 90 nM)
# In short: as §1
# [9] = system: VDR homodimer (NR concentration 270 nM)
# In short: as §1
Sequence,PBM binding z-score [1],PBM binding z-score [2],PBM binding z-score [3],PBM binding z-score [4],PBM binding z-score [5],PBM binding z-score [6],PBM binding z-score [7],PBM binding z-score [8],PBM binding z-score [9]
CCTTACGGTTCACTGACAGGTTATAGCATTTGGA,1.26,3.49,0.922,3.31,2.05,1.53,0.708,2.6,2.95
AGATTGAGGTTACCAAAGATCAGGGAAACGCTTG,0.91,2.15,1.94,1.36,2.81,2.91,1,1.39,0.381
CGAACTATGTCAAAGGACAGTGAAAGGCGACGTA,1.14,1.08,1.39,-0.18,0.00503,0.122,-0.538,-0.0394,-0.0132
CCGAGTAGGTTACGAGGGGGCAATCAGTGCGAAT,2.19,3.42,2.54,1.02,2.13,3.65,0.431,4.72,2.8
CTATGTAGGTTAAGGGGGTCACTCAGTTTGAAAG,3.95,5.13,3.79,1.85,5.58,3.79,2.06,7.21,5.29
CAAACTAGGTCACGAAAGGTCAAAATCGAATGAC,5.7,7.53,8.09,2.25,8.44,4.89,2.42,6.51,3.13
CAAACTAGGTCACGAAAGGTCAAAGTTGAATGAC,6.02,8.01,8.58,2.59,8.85,5.01,2.88,6.81,3.89
AATACAGGGTCACTGGGCCAGAGTAGGTACGAAT,3.72,5.73,5.37,2.35,6.2,3.59,1.3,4.65,2.73
ATATGAAGGTTATCGGGTCATTCAGTTTGCGCAT,3.17,4,2.89,2.04,4.02,3.38,2.69,5.41,4.06
AATTCAGGGTCACTAGGCCAGAGTAGGTACGAAT,3.83,6.06,5.56,3.39,6.68,4,1.78,4.79,2.97
TCGAGTAGGTTCCGGGGGCATTCAGGGATGAAGA,1.25,1.57,1.13,1.02,1.33,3.53,1.08,2.54,3.01
CCGAGTAGTTTACGAGGGGGCATTCAGTGCGAAT,1.7,1.92,1.48,2.08,1.37,2.54,0.595,4.03,3.37
GATACAGGGTCAAGGCCAGAATACGCGTATTGAT,3.49,5.5,4.93,2.08,5.95,3.62,1.21,4.05,1.6
CGTCCAAGGTCAAAGGTCAGTAAAGAGATGACGG,5.42,8.65,8.13,3.88,10.4,4.82,2.37,6.53,3.52
CCTACTGGGCCATTCAGAGGTCATTGTTCATATG,4.14,4.19,2.88,1.2,3.37,3.23,1.38,3.9,3.59
CCTACTGGGCCAAGCTCATTGATCAGTCAAAGCA,-0.235,-0.314,-0.109,-0.384,-0.732,-0.704,-0.701,-0.667,-0.851
TAGAGTAGGTTACGGGGGCATTCAGGGATGAAGA,2.5,3.43,2.77,2.08,3.21,3.99,1.75,4.09,3.81
CGAAGTAGGTCACCAGGACAGTGAAGAGGTTGGA,3.32,4.39,5.16,1.03,3.57,2.85,1.2,2.07,0.581
TCGAGTAGGTTACGGTGGCATTCAGGGATGAAGA,0.0468,0.487,0.23,-0.239,0.829,0.835,-0.365,0.16,-0.35
CGAACTAGCTCACCAGGACAGTGAAGAGGTTGGA,0.0882,-0.448,-0.336,0.0205,-0.153,0.96,0.613,-0.616,-0.481
CTATGTAGGTTAAGGGGGTCATGCAGTTTGAAAG,4.24,5.46,4.16,2.12,6.12,4.11,2.49,7.13,5
AGTCAAAGTTCAGTAGGTAACGTAAGATTCAGCT,3.15,3.74,4.28,3.23,2.08,0.91,-0.604,2.4,2.23
CTATGTAGGTTAAGGGGATCATTCAGTTTGAAAG,0.917,0.82,0.66,0.605,1.12,0.96,0.136,2.59,0.834
CCTTACGGGTCTCTCCAGGTTATAGCATCGGAGT,0.324,0.139,0.231,-0.347,0.0573,3.09,0.346,0.117,0.105
CCGAGTAGGTTACGAGGGTGCATTCAGTGCGAAT,0.573,0.908,0.734,0.804,1.18,1.71,-0.985,4.73,3.12
CTATGAAGGTTAAGGGGGTCATTCAGTTTGAAAG,4.39,5.59,4.32,2.92,6.52,3.97,2.22,7.95,6.88
